Assay results taken from PubChem BioAssay (EPA / NIEHS).
“And” between values parts separate entries of the source, which are not always exact repeats. Identical values can stand only once. The source holds several records for some structures; these can differ, active in one and inactive in another. The source made the active and inactive calls. The calls were made as follows: active = hit-call score of the fitted dose curve at least 0.9, where 1 is the maximum; inactive = score below 0.9.

Legend:
[1] = read-out: Collagen I, COL1A1 (gene 1277); experiment: BSK_hDFCGF_CollagenI: BioMAP Diversity Plus: hDFCGF Assay for Collagen I Biomarker Activity (AID 2284250); conditions: primary human foreskin fibroblasts
Summary of the method: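 Primary human foreskin fibroblasts (hDFCGF system) exposed to chemical for 24 h; Collagen I measured by ELISA. Activity fitted in the positive direction relative to DMSO baseline, with SRB total-protein staining in parallel cultures for overt cytotoxicity.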

[2] = read-out: Plasminogen activator inhibitor-1 (PAI1), SERPINE1 (gene 5054); experiment: BSK_KF3CT_PAI1: BioMAP Diversity Plus: KF3CT Assay for Plasminogen activator inhibitor-1 (PAI1) Biomarker Activity (AID 2284252); conditions: primary human keratinocytes with fibroblasts
Summary of the method: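 Human primary keratinocyte/foreskin fibroblast co-culture was dosed with compound and sampled at 24 h. PAI-1 was quantified by ELISA, with activity fitted in the positive direction relative to DMSO vehicle as baseline.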

[3] = read-out: Monocyte Chemoattractant Protein-1 (MCP1), CCL2 (gene 6347); experiment: BSK_IMphg_MCP1: BioMAP Diversity Plus: IMphg Assay for Monocyte Chemoattractant Protein-1 (MCP1) Biomarker Activity (AID 2284253); conditions: primary human endothelial cells with macrophages
Summary of the method: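 Human venular endothelial cells co-cultured with macrophages; MCP-1 measured by ELISA 24 hours post-dose and fitted against DMSO. Cytotoxicity monitored by SRB total-protein staining in parallel cultures.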

[4] = read-out: Interleukin-8 (IL8), CXCL8 (gene 3576); experiment: BSK_KF3CT_IL8: BioMAP Diversity Plus: KF3CT Assay for Interleukin-8 (IL8) Biomarker Activity (AID 2284254); conditions: primary human keratinocytes with fibroblasts
Summary of the method: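 Human primary keratinocyte plus foreskin fibroblast co-culture dosed with test chemicals; IL-8 measured by ELISA 24 h after dosing. Activity fitted in the positive direction relative to DMSO negative control.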

[5] = read-out: Macrophage Inflammatory Protein-1 Alpha (MIP1a), CCL3 (gene 6348); experiment: BSK_IMphg_MIP1a: BioMAP Diversity Plus: IMphg Assay for Macrophage Inflammatory Protein-1 Alpha (MIP1a) Biomarker Activity (AID 2284255); conditions: primary human endothelial cells with macrophages
Summary of the method: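 Co-culture of human venular endothelial cells and macrophages exposed to compounds for 24 h; MIP-1a measured by ELISA relative to DMSO. Cytotoxicity assessed in parallel cultures by sulforhodamine B total-protein staining at 560 nm.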

[6] = read-out: Plasminogen activator inhibitor-1 (PAI1), SERPINE1 (gene 5054); experiment: BSK_MyoF_PAI1: BioMAP Diversity Plus: MyoF Assay for Plasminogen activator inhibitor-1 (PAI1) Biomarker Activity (AID 2284256); conditions: primary human lung fibroblasts
Summary of the method: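 ELISA read-out of PAI-1 from primary human lung fibroblast cultures 24 h after dosing; gain-of-signal fit versus DMSO control.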

[7] = read-out: CD69, CD69 (gene 969); experiment: BSK_IMphg_CD69: BioMAP Diversity Plus: IMphg Assay for CD69 Biomarker Activity (AID 2284257); conditions: primary human endothelial cells with macrophages
Summary of the method: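 Human venular endothelial cells co-cultured with macrophages; CD69 quantified by ELISA 24 h after compound addition. Activity fitted in the positive direction relative to DMSO baseline; cytotoxicity tracked in parallel cultures via SRB total-protein staining.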

[8] = read-out: Monocyte Chemoattractant Protein-1 (MCP1), CCL2 (gene 6347); experiment: BSK_BF4T_MCP1: BioMAP Diversity Plus: BF4T Assay for Monocyte Chemoattractant Protein-1 (MCP1) Biomarker Activity (AID 2284259); conditions: primary human bronchial epithelial cells with fibroblasts
Summary of the method: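 Co-culture of bronchial epithelial cells and dermal fibroblasts dosed with chemical; MCP-1 measured by ELISA 24 h later. Activity fitted in positive direction versus DMSO; cytotoxicity checked by SRB staining in parallel cultures.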

[9] = read-out: Interferon-inducible T-cell alpha chemoattractant (ITAC), CXCL11 (gene 6373); experiment: BSK_hDFCGF_ITAC: BioMAP Diversity Plus: hDFCGF Assay for Interferon-inducible T-cell alpha chemoattractant (ITAC) Biomarker Activity (AID 2284251); conditions: primary human foreskin fibroblasts
Summary of the method: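 Primary human foreskin fibroblasts (hDFCGF system) treated for 24 h; I-TAC quantified by ELISA. Gain-direction fitting versus DMSO; parallel SRB staining of total protein flagged overt cytotoxicity.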

[10] = read-out: Eotaxin 3, CCL26 (gene 10344); experiment: BSK_BF4T_Eotaxin3: BioMAP Diversity Plus: BF4T Assay for Eotaxin 3 Biomarker Activity (AID 2284258); conditions: primary human bronchial epithelial cells with fibroblasts
Summary of the method: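 Co-culture of human bronchial epithelial cells and dermal fibroblasts, exposed to chemicals for 24 h versus DMSO. Eotaxin-3 quantified by ELISA; cytotoxicity checked in parallel cultures by sulforhodamine B total-protein staining.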

Measured: AC50

OCCCCC(F)(F)C(F)(F)C(F)(F)C(F)(F)F
not listed: [9] | [10]
inactive: all other assays above

CNS(=O)(=O)C(F)(F)C(F)(F)C(F)(F)C(F)(F)C(F)(F)C(F)(F)C(F)(F)C(F)(F)F
active: [2] 7.81 µM
inactive: [1] | [2] | [3] | [5] | [6] | [7] | [8]

C=CC(=O)OCC(F)(F)C(F)(F)C(F)(F)COC(=O)C=C
inactive: [1]
active: [9] 733 nM and 1.58 µM | [2] 22.7 µM and 21.2 µM | [3] 37.9 µM and 36.8 µM | [5] 47.1 µM and 48 µM | [6] 14.2 µM and 14.7 µM | [7] 54.8 µM and 44 µM | [8] 15.3 µM and 11.7 µM

NC(=O)C(F)(F)C(F)(F)C(F)(F)C(F)F
not listed: [4] | [10]
inactive: all other assays above

CCN=C1C=CC(=C(c2ccc(N(CC)CC)cc2)c2ccc(N(CC)CC)cc2)c2ccccc21
active: [2] 1.64 µM and 1.56 µM
inactive: [1]

O=C(Cl)C(F)(F)C(F)(F)C(F)(F)C(F)(F)C(F)(F)C(F)(F)C(F)(F)F
active: [3] 52.9 µM | [5] 237 nM
inactive: [1] | [2] | [3] | [5] | [6] | [7] | [8]

OCCCC(F)(F)C(F)(F)C(F)(F)C(F)(F)C(F)(F)C(F)(F)C(F)(F)C(F)(F)F
inactive: [1]
active: [9] 7.67 µM and 5.74 µM | [2] 12.7 µM and 9.08 µM | [3] 18.5 µM and 21.1 µM | [5] 41 µM and 56.7 µM | [6] 16.5 µM and 11.1 µM | [7] 40.1 µM and 48.6 µM | [8] 21.6 µM and 18 µM

FC(F)(F)C(F)(F)C(F)(F)CC1CO1 (centres undefined)
not listed: [4] | [9]
inactive: all other assays above

FC(F)(F)C(F)(F)C(F)(F)C(F)(F)C(F)(F)C(F)(F)CC[Si](Cl)(Cl)Cl
not listed: [4] | [10]
inactive: all other assays above

NC(=O)C(F)(F)C(F)(F)C(F)(F)C(F)(F)C(N)=O
not listed: [4] | [10]
inactive: all other assays above

CO[Si](C)(CCC(F)(F)C(F)(F)C(F)(F)C(F)(F)C(F)(F)C(F)(F)F)OC
not listed: [4] | [9] | [10]
inactive: all other assays above

O=C(O)CCC(F)(F)C(F)(F)C(F)(F)C(F)(F)C(F)(F)C(F)(F)C(F)(F)F
active: [5] 1.39 µM and 1.57 µM | [8] 949 nM
inactive: [1] | [9] | [2] | [3] | [6] | [7] | [8]

OCC(F)(F)C(F)(F)C(F)(F)C(F)(F)C(F)(F)C(F)(F)CO
not listed: [4] | [9] | [10]
inactive: all other assays above

NS(=O)(=O)C(F)(F)C(F)(F)C(F)(F)C(F)(F)C(F)(F)C(F)(F)F
inactive: [1] | [2] | [3] | [5] | [6] | [8]
active: [3] 22.3 µM | [7] 21.7 µM and 30 µM | [8] 7990 nM

C[Si](Cl)(Cl)CCC(F)(F)C(F)(F)C(F)(F)C(F)(F)C(F)(F)C(F)(F)F
not listed: [9]
inactive: all other assays above

C=CC(=O)OCCC(F)(F)C(F)(F)C(F)(F)C(F)(F)F
not listed: [4] | [9] | [10]
inactive: all other assays above

O=C(O)CCC(F)(F)C(F)(F)C(F)(F)F
not listed: [4] | [9] | [10]
inactive: all other assays above

OCC(F)(F)C(F)(F)C(F)(F)CO
not listed: [4] | [9] | [10]
inactive: all other assays above

Cc1cc(O)c(C(C)(C)C)cc1C(C)(C)C
active: [6] 7.48 µM

C[C@]12CC[C@H]3C(=CCc4cc(O)ccc43)[C@@H]1CCC2=O
inactive: [6]

CC(C)(C)c1cc(CCC(=O)NCCCCCCNC(=O)CCc2cc(C(C)(C)C)c(O)c(C(C)(C)C)c2)cc(C(C)(C)C)c1O
inactive: [6]

O=C(O)C(F)(F)C(F)(F)C(F)(F)C(=O)O
not listed: [4] | [9] | [10]
inactive: all other assays above

CN(C(=O)C(F)(F)C(F)(F)C(F)(F)F)[Si](C)(C)C
not listed: [4] | [9] | [10]
inactive: all other assays above
